According to PubChem BioAssay (Tox21):
Values without a mark were called inactive. Inconclusive results are not listed. Where a call stands in place of a potency, no number is given. The source made the active and inactive calls. Unless noted, calls follow the shape of the full dose curve.

Columns and labels:
[1] = Nuclear factor erythroid 2-related factor 2/antioxidant responsive element (Nrf2/ARE) small molecule agonists: qHTS cell viability counter screen in human keratinocytes (AID 1919968; active = well fitted curve in the direction sought with a large enough effect in the repeat runs; an effect the other way counts as inactive or inconclusive; also: nearly all actives have a fitted effect of over 55% in size; also: potency is read from the fitted curve at half-maximal effect)
In short: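 CellTiter-Fluor fluorescence, read 1 h after reagent, gave viability in the same wells as the ARE-luciferase assay. KeratinoSens cells (1,500/well) had 23 h compound exposure at 37 C/5% CO2 following 5 h plating.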

[2] = Nuclear factor erythroid 2-related factor 2/antioxidant responsive element (Nrf2/ARE) small molecule agonists: luciferase reporter gene qHTS assay in human keratinocytes (AID 1919969); also: nearly all actives have a fitted effect of over 35% in size; also: potency is read from the fitted curve at half-maximal effect
[3] = target: Gonadotropin-releasing hormone receptor (Homo sapiens) (UniProt P30968); test: Human gonadotropin-releasing hormone receptor (GnRHR) small molecule agonists, calcium flux assay in GnRHR-HEK293 cells (AID 1920063); also: nearly all actives have a fitted effect of over 35% in size
Sequence of Gonadotropin-releasing hormone receptor (Homo sapiens) (P30968 whole entry, looked up): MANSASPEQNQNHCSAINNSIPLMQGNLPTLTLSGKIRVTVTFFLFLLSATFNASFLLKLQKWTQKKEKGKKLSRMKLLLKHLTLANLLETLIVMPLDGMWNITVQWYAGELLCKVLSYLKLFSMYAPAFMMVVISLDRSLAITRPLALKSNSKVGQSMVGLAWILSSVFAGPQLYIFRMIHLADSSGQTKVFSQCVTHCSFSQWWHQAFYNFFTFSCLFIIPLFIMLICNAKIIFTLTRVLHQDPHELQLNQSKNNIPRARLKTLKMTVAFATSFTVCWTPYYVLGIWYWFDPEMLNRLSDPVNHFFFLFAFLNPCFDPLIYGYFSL
In short: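 Agonist mode: compounds at 15 concentrations, in triplicate, went onto calcium dye-loaded GnRHR-HEK293 cells. Intracellular calcium was then followed as 480/540 nm fluorescence at 1 s intervals over 3 min.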

[4] = target: KiSS-1 receptor (Homo sapiens) (UniProt Q969F8); test: Human kisspeptin (KISS1R) small molecule agonists, calcium flux assay in KISS1R-HEK293 cells (AID 1920064; active = well fitted curve in the direction sought with a large enough effect in the repeat runs; an effect the other way counts as inactive or inconclusive)
Sequence of KiSS-1 receptor (Homo sapiens) (Q969F8 whole entry, looked up): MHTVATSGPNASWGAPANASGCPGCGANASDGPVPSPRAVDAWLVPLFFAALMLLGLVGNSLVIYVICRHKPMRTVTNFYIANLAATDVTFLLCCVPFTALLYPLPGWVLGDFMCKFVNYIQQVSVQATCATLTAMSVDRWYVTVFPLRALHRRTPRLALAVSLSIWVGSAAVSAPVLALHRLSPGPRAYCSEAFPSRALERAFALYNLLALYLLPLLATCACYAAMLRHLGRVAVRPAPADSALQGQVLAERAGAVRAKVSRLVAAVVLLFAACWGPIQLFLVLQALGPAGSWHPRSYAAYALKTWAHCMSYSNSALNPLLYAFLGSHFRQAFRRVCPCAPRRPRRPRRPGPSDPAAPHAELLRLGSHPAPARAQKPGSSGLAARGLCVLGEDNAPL
In short: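 Agonist mode: intracellular calcium rise tracked at 1 s intervals over 3 min (480/540 nm) immediately after compound addition to dye-loaded KISS1R-HEK293 stable cells. Each compound tested at 15 concentrations in triplicate.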

[5] = G protein-coupled receptor (GPCR) small molecule agonists, calcium flux assay: HEK293 wild type cell line counter screen (AID 1920065)
In short: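 Calcium flux counter screen: compound added in agonist mode at 15 concentrations in triplicate to dye-loaded parental HEK293 cells. Fluorescence (480/540) read kinetically for 3 min; ATP served as positive control.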

[6] = p53 small molecule agonists, cell-based qHTS assay with human liver microsomes (AID 1963577);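 also: p53 response element beta-lactamase reporter cells with liver microsomes plus NADPH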
In short: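 In this qHTS, p53 response-element beta-lactamase cells receive test compound together with a microsome/NADPH activating system (0.5 mg/mL final each) and are incubated 16 h at 37 C before LiveBLAzer fluorescence detection.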

[7] = p53 small molecule agonists, cell-based qHTS assay with rat liver microsomes (AID 1963578)
In short: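 Agonist mode in p53RE-bla reporter cells, with compounds co-incubated 16 h at 37 C alongside 0.5 mg/mL rat liver microsomes and 0.5 mg/mL NADPH (final), followed by a 2 h LiveBLAzer detection step.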

[8] = p53 small molecule agonists, cell-based qHTS assay with rat liver microsomes: qHTS cell viability counter screen (AID 1963580); also: nearly all actives have a fitted effect of over 45% in size
In short: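 Rat liver microsome (0.5 mg/mL final) and NADPH (0.5 mg/mL final) co-incubation with compounds for 16 h at 37 C on HCT-116 p53RE-bla cells; cytotoxicity taken from intracellular ATP luminescence.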

[9] = p53 small molecule agonists, cell-based qHTS assay: qHTS cell viability counter screen (AID 1963581); also: nearly all actives have a fitted effect of over 45% in size
In short: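 Counter screen read by CellTiter-Glo luminescence (ATP content, 30 min at room temperature), run in the same wells as the beta-lactamase reporter read. HCT-116 p53RE-bla cells saw compounds for 16 h at 37 C.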

[10] = p53 small molecule agonists, cell-based qHTS assay (AID 1963582; active = well fitted activation curve with a large enough effect in the signal ratio in the repeat runs, not every such curve was filed as active; the % refers to the signal ratio)
In short: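 Read-out is beta-lactamase FRET fluorescence after 2 h at room temperature with LiveBLAzer B/G substrate. p53 response element-bla cells were treated 16 h at 37 C with compounds in DMSO, added 5 h after seeding.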

[11] = target: 5-hydroxytryptamine receptor 2A (Homo sapiens) (UniProt P28223); test: 5-hydroxytryptamine receptor 2A (HTR2A) small molecule antagonists, cell-based qHTS assay (AID 1963586); also: nearly all actives have a fitted effect of over 45% in size
Sequence of 5-hydroxytryptamine receptor 2A (Homo sapiens) (P28223 whole entry, looked up): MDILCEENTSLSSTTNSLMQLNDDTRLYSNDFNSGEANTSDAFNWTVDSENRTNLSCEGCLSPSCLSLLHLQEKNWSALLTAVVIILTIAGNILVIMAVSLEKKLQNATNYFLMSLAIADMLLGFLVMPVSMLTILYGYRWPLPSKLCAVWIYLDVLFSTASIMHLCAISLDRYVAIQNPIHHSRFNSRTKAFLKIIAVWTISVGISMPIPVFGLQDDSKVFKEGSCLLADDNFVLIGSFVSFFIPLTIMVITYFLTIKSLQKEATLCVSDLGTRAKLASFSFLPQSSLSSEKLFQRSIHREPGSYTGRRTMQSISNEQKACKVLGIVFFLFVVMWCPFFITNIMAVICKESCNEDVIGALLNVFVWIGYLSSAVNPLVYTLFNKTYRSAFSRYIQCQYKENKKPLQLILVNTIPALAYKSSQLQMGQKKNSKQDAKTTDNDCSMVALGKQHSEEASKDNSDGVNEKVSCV
In short: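 CHO cells stably expressing human HTR2A were plated for 18 h at 37 C, then loaded with calcium dye for 1 h. Compounds were preincubated 5 min at room temperature before DOI (4 nM solution) was added. Kinetic fluorescence was read for 3 min.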

[12] = target: 5-hydroxytryptamine receptor 2A (Homo sapiens) (UniProt P28223); test: 5-hydroxytryptamine receptor 2A (HTR2A) small molecule agonists, cell-based qHTS assay (AID 1963587); also: nearly all actives have a fitted effect of over 30% in size
In short: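 Kinetic calcium-flux fluorescence (2 min, 1 sec intervals) after compound addition in agonist mode. HTR2A-CHO cells were cultured 18 h, then dye-loaded 1 h at 37 C.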

[13] = cAMP Responsive Elements (CRE) small molecule agonists, cell-based qHTS assay (AID 1963590)
In short: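 Agonist mode: compound added to CRE-bla HEK 293T cells (2,000/well, 18 h after plating) for 3 h at 37 C/5% CO2. Reporter activity detected via FRET beta-lactamase substrate, 2 h room-temperature loading.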

[14] = cAMP Responsive Elements (CRE) small molecule antagonists, cell-based qHTS assay (AID 1963591; active = well fitted inhibition curve with a large enough effect in the signal ratio in the repeat runs, not every such curve was filed as active; the % refers to the signal ratio)
In short: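 Antagonist mode: compounds are added alongside the adenylyl cyclase activator NKH477 (0.25 uM final) to CRE-bla HEK293T cells for 3 h. LiveBLAzer FRET substrate, 2 h at room temperature, reports bla expression.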

[15] = target: Beta-2 adrenergic receptor (Homo sapiens) (UniProt P07550); test: Adrenergic beta2 receptor (ADRB2) small molecule antagonists, cell-based qHTS assay (AID 1963592); also: series mostly up to about 92 µM; nearly all actives have a fitted effect of over 50% in size
Sequence of Beta-2 adrenergic receptor (Homo sapiens) (P07550 whole entry, looked up): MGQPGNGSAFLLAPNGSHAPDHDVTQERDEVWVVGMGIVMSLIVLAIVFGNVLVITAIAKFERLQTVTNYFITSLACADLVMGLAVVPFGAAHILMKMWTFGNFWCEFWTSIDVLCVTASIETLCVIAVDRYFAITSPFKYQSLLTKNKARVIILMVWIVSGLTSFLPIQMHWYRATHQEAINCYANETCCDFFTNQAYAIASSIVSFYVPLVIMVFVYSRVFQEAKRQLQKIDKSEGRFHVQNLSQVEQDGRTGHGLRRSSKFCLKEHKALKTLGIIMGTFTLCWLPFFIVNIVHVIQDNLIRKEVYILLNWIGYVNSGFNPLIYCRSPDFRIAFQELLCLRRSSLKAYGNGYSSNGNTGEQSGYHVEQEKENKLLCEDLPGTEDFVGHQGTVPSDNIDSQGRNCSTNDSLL
In short: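 Assay format: CHO-ADRB2 cells, 18-20hr seeding at 37C/5% CO2, then compound plus 1nM isoproterenol agonist mix for 0.5hr RT. Homogeneous time-resolved fluorescence cAMP detection after 1hr, expressed as 665/615 nm ratio.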

[16] = target: D(2) dopamine receptor (Homo sapiens) (UniProt P14416); test: Dopamine D2 receptor (DRD2) small molecule antagonists, cell-based qHTS assay (AID 1963595; active = well fitted inhibition curve with a large enough effect in the signal ratio in the repeat runs, with a control signal flat; the % refers to the signal ratio)
Sequence of D(2) dopamine receptor (Homo sapiens) (P14416 whole entry, looked up): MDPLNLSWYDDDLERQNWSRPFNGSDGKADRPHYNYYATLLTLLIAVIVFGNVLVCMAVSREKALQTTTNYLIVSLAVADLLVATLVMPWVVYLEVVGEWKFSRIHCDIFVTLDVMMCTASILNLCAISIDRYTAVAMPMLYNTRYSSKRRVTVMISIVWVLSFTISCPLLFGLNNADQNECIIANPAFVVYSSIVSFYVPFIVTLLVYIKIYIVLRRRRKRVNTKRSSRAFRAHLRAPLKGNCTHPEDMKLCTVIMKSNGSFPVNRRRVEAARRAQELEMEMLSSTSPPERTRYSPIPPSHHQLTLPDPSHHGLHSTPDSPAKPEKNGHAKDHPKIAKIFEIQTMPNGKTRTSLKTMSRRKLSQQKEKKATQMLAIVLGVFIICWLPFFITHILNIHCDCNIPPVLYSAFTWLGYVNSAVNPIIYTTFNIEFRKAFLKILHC
In short: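 Antagonist mode in DRD2-HEK293 cells: after compound addition with 0.1 mM Ro20-1724, cells received quinpirole (12 nM) and NKH477 (200 nM) for 30 min at room temperature; HTRF cAMP read after 1 h detection.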

[17] = target: Muscarinic acetylcholine receptor M1 (Homo sapiens) (UniProt P11229); test: Cholinergic receptor muscarinic 1 (CHRM1) small molecule antagonists, cell-based qHTS assay (AID 1963588); also: nearly all actives have a fitted effect of over 40% in size
Sequence of Muscarinic acetylcholine receptor M1 (Homo sapiens) (P11229 whole entry, looked up): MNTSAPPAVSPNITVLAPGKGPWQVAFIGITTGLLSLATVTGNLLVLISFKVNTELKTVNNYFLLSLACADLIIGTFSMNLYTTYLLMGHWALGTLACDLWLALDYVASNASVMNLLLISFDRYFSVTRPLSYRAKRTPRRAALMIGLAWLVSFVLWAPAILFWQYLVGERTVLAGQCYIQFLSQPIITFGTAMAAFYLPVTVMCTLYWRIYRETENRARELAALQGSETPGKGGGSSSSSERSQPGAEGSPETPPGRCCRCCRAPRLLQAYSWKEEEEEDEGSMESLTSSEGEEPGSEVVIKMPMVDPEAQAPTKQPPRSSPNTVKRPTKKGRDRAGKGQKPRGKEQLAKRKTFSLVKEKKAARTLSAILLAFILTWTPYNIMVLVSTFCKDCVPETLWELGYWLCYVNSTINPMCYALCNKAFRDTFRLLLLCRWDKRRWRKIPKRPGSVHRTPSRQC
In short: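 Compounds were tested at 15 concentrations in three independent runs. Dye-loaded CHRM1-CHO cells were exposed 5 min at room temperature before stimulation by acetylcholine added at 50nM. Intracellular calcium was read kinetically on FDSS for 3 min.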

[18] = target: Muscarinic acetylcholine receptor M1 (Homo sapiens) (UniProt P11229); test: Cholinergic receptor muscarinic 1 (CHRM1) small molecule agonists, cell-based qHTS assay (AID 1963589); also: nearly all actives have a fitted effect of over 35% in size
In short: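 Agonist-mode calcium-flux screen: compounds at 15 concentrations, three independent runs, were pin-transferred onto dye-loaded human CHRM1-CHO cells. Fluorescence was then recorded kinetically every second over minutes.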

[19] = target: D(2) dopamine receptor (Homo sapiens) (UniProt P14416); test: Dopamine D2 receptor (DRD2) small molecule agonists, cell-based qHTS assay (AID 1963594); also: nearly all actives have a fitted effect of over 35% in size
In short: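 cAMP accumulation in DRD2-HEK293 cells measured by HTRF after 1 h detection; compounds added 10 min before NKH477 (200nM […]) forskolin-analogue stimulation, 30 min at room temperature, with Ro20-1724 present at 0.1 mM final.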

Compound: Cc1ccc(S(=O)(=O)NC(=O)NC2CCCCCCC2)cc1
- Potency [1]: inactive
- Potency [2]: inactive
- Potency [3]: inactive
- Potency [4]: inactive
- Potency [5]: inactive
- Potency [6]: inactive
- Potency [7]: inactive
- Potency [8]: inactive
- Potency [9]: inactive
- Potency [10]: inactive
- Potency [11]: inactive
- Potency [12]: inactive
- Potency [13]: inactive
- Potency [14]: inactive
- Potency [15]: inactive
- Potency [16]: inactive

Compound: CCC(C)(C)CC
- Potency [1]: inactive
- Potency [2]: inactive
- Potency [3]: inactive
- Potency [4]: inactive
- Potency [5]: inactive
- Potency [6]: inactive
- Potency [7]: inactive
- Potency [9]: inactive
- Potency [10]: inactive
- Potency [11]: inactive
- Potency [12]: inactive
- Potency [17]: inactive
- Potency [18]: inactive
- Potency [13]: inactive
- Potency [14]: inactive
- Potency [15]: inactive
- Potency [19]: inactive

Compound: O=S(=O)(O)c1ccc2c(N=Nc3ccc(S(=O)(=O)O)c4ccccc34)c(O)c(S(=O)(=O)O)cc2c1
- activity change, negative = cytotoxicity [1]: -5.59% [at 8.39 µM]
- activity, positive = activation [2]: -0.366% [at 8.39 µM]
- activity change [3]: 18.3% [at 5.22 µM, active compounds read high]
- activation [4]: 0.398% [at 6.97 µM]
- activation [5]: 6.05% [at 5.23 µM]
- activation [6]: -6.7% [at 5.99 µM]
- activation [7]: -0.431% [at 5.99 µM]
- activity change, negative = cytotoxicity [8]: -3.24% [at 5.99 µM]
- activity change, negative = cytotoxicity [9]: -2.08% [at 5.99 µM]
- activation [10]: -3.84% [at 5.99 µM]
- activity, negative = inhibition [11]: 0.404% [at 5.62 µM]
- activation [12]: 12.5% [at 7.02 µM]
- activation [18]: 2.33% [at 6.97 µM]
- activation [13]: -1.25% [at 8.39 µM]
- activity change, negative = inhibition [14]: -1.96% [at 8.39 µM]
- activity change, negative = inhibition [15]: -2.48% [at 8.39 µM]
- activation [19]: -0.0629% [at 8.39 µM]
- activity change, negative = inhibition [16]: 0.317% [at 8.38 µM]

Compound: O=Cc1ccc(F)cc1
- Potency [1]: inactive
- Potency [2]: inactive
- Potency [3]: inactive
- Potency [4]: inactive
- Potency [5]: inactive
- Potency [6]: inactive
- Potency [7]: inactive
- Potency [9]: inactive
- Potency [10]: inactive
- Potency [11]: inactive
- Potency [12]: inactive
- Potency [17]: inactive
- Potency [18]: inactive
- Potency [13]: inactive
- Potency [14]: inactive
- Potency [15]: inactive
- Potency [19]: inactive
- Potency [16]: inactive

Compound: O=C(O)CCC(=O)Nc1ccc(S(=O)(=O)Nc2nccs2)cc1
- Potency [1]: inactive
- Potency [2]: inactive
- Potency [3]: inactive
- Potency [4]: inactive
- Potency [5]: inactive
- Potency [6]: inactive
- Potency [7]: inactive
- Potency [8]: inactive
- Potency [9]: inactive
- Potency [11]: inactive
- Potency [12]: inactive
- Potency [17]: inactive
- Potency [18]: inactive
- Potency [14]: inactive
- Potency [15]: inactive
- Potency [19]: inactive

Compound: CCOC(=O)n1ccn(C)c1=S
- Potency [1]: inactive
- Potency [2]: inactive
- Potency [3]: inactive
- Potency [4]: inactive
- Potency [5]: inactive
- Potency [6]: inactive
- Potency [7]: inactive
- Potency [8]: inactive
- Potency [9]: inactive
- Potency [10]: inactive
- Potency [13]: inactive
- Potency [14]: inactive
- Potency [15]: inactive
- Potency [19]: inactive
- Potency [16]: inactive

Compound: CCCCCC(=O)O[C@]1(C(C)=O)CC[C@H]2[C@@H]3CCC4=CC(=O)CC[C@]4(C)[C@H]3CC[C@@]21C
- Potency [1]: 30.4 µM (active)
- Potency [2]: inactive
- Potency [3]: inactive
- Potency [4]: inactive
- Potency [5]: inactive
- Potency [6]: inactive
- Potency [7]: inactive
- Potency [8]: inactive
- Potency [9]: inactive
- Potency [11]: inactive
- Potency [12]: inactive
- Potency [17]: inactive
- Potency [18]: inactive
- Potency [15]: inactive
- Potency [19]: inactive
- Potency [16]: inactive

Compound: N#CC1(O)CCCCC1
- Potency [1]: inactive
- Potency [2]: 61.6 µM (active)
- Potency [3]: inactive
- Potency [4]: inactive
- Potency [5]: inactive
- Potency [6]: inactive
- Potency [7]: inactive
- Potency [8]: inactive
- Potency [10]: inactive
- Potency [11]: inactive
- Potency [12]: inactive
- Potency [17]: inactive
- Potency [18]: inactive
- Potency [13]: inactive
- Potency [14]: inactive
- Potency [15]: inactive
- Potency [19]: inactive
- Potency [16]: inactive
